# Laboratory results published in PubChem BioAssay AID2014 (Sanford-Burnham Center for Chemical Genomics, 2009).
# In all, about 290,000 compounds went through this assay and about 3,000 (1%) were called active. How the calls were made is not given here. What follows is part of a selection rich in actives, with near analogues and random picks from the rest.
# Molecular target: Polyadenylate-binding protein 1 (Homo sapiens) (UniProt P11940)
# Assay: PABP poly(A) RNA binding inhibitors, primary screen, biochemical, fluorescence polarization, uHTS (AID 2014);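 further: calls also rest on retests at 20 µM and on dose response follow-up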
# Settings: stronger effect = higher value
# Sequence of Polyadenylate-binding protein 1 (Homo sapiens) (P11940 whole entry, looked up): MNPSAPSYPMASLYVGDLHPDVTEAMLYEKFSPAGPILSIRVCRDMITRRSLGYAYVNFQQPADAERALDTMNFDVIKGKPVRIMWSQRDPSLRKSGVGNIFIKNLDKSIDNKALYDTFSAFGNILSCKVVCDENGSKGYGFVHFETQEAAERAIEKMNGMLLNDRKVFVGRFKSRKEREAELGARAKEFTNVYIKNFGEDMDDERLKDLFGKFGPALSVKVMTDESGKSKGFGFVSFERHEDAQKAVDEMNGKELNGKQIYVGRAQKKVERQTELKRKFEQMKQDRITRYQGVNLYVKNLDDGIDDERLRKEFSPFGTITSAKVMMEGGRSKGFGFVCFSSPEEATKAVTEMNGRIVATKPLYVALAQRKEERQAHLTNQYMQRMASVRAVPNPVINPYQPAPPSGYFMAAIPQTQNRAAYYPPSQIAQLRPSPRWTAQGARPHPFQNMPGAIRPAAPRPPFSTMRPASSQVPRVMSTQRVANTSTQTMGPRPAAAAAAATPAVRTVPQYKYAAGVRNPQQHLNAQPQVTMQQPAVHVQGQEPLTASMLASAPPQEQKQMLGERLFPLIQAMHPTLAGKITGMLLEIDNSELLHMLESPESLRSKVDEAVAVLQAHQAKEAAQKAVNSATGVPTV
SMILES,inhibition (at 35 µM),"inhibition (confirmation repeats, at 20 µM)"
CCCCC(=O)N/N=C/c1c(O)n(-c2ccccc2)c(=O)[nH]c1=O,5.3% (inactive),
O=C(N/N=C/c1c(O)n(C2CC2)c(=S)[nH]c1=O)c1ccccc1Cl,31% (inactive),
COc1cccc(OC)c1C(=O)NC(=S)N1C[C@H]2C[C@H](C1)c1cccc(=O)n1C2,13.3% (inactive),
Cc1cc(/C=C2/C(=O)NC(=O)N(Cc3ccco3)C2=O)c(C)n1-c1ccc(C(=O)O)cc1,47.1% (inactive),23.1%
CC1CCC(N(C)C2CCN(C)CC2)CC1 (stereo unspecified),10.9% (inactive),
CCNc1nc2[nH]c(=O)c3c(c2s1)OC(N)=C(C#N)C3c1cccs1 (stereo unspecified),68.5% (active),
O=C(CN1CCCC1=O)NCCc1ccccc1,-2.9% (inactive),
O=C(Cc1ccc(Cl)cc1)NCCN1CCN(C(=O)Cc2ccc(Cl)cc2)CC1,3.1% (inactive),
CC(=O)Nc1ccc(C(=O)C(Cc2ccccc2)N(C)C)cc1 (stereo unspecified),-3.6% (inactive),
O=C1CC(=O)N(Cc2ccccc2)C(=O)N1CCCCCCN1C(=O)CC(=O)N(Cc2ccccc2)C1=O,25.8% (active),112%
C=CCN1C(=O)NC(=O)/C(=C/c2ccc(OCC(=O)Nc3ccc(C)cc3)cc2)C1=O,8.1% (inactive),
O=C(O)c1ccccc1NC(=O)C1C2CCC(O2)C1C(=O)O (stereo unspecified),-8.7% (inactive),
CCN1CCN(Cc2cc(OC)c3c(c2)OCO3)CC1,16.4% (inactive),
COc1ccc(N=Cc2c(O)n(C)c(=O)[nH]c2=O)cc1,-8.6% (inactive),
COc1cccc(N2C(=O)NC(=O)/C(=C\c3ccc([N+](=O)[O-])s3)C2=O)c1,-6.1% (active),95.4%
O=c1c2ccccc2nc(/C=C/c2ccco2)n1-c1ccccc1O,43.7% (active),54.4%
Cn1c(O)c(C=Nc2ccc3c(c2)CCC3)c(=O)n(C)c1=O,-0.7% (inactive),
O=C(N/N=C/c1c(O)n(C2CC2)c(=S)[nH]c1=O)c1ccccc1,0.6% (inactive),
COc1ccccc1OC(=O)c1ccc(C)c(S(=O)(=O)N2CCOCC2)c1,-7% (inactive),
O=C1NC(=O)N(c2ccccc2)C(=O)/C1=C/c1ccc([N+](=O)[O-])s1,40.1% (inactive),30.8%
CN(C)CCCN=Cc1c(O)n(Cc2ccco2)c(=O)[nH]c1=O,3% (inactive),
COc1ccccc1NC(=O)N1C[C@@H]2C[C@@H](C1)c1cccc(=O)n1C2,-1.1% (inactive),

SMILES,inhibition (at 35 µM),"inhibition (confirmation repeats, at 20 µM)"
Cc1cccc(NC(=O)N2CC3CC(C2)c2cccc(=O)n2C3)c1 (stereo unspecified),-0.3% (inactive),
O=C(N/N=C/c1c(O)n(Cc2ccccc2)c(=O)[nH]c1=O)c1ccccc1,15% (active),81.4%
O=c1c2ccccc2nc(/C=C/c2ccc(F)cc2)n1-c1ccccc1O,-9.7% (inactive),
COc1ccc(CNCCc2ccc3c(c2)OCO3)c(OC)c1OC,11.3% (inactive),
O=c1[nH]c(=O)n(CCc2ccccc2)c(O)c1/C=N/N1CCOCC1,-1.6% (inactive),
COc1ccc(CN2C(=O)NC(=O)/C(=C\c3ccc(OC)c(OC)c3OC)C2=O)cc1,66.4% (inactive),6.1%
c1ccc(CC2CCCCN2)cc1 (stereo unspecified),1.7% (inactive),
O=C1NC(=O)N(CCc2ccc(F)cc2)C(=O)/C1=C/C=C/c1ccccc1,-13.4% (inactive),
CN(C)CCN(CC1CCCN(Cc2ccccc2F)C1)C(=O)Cc1ccc(F)c(F)c1 (stereo unspecified),0.6% (inactive),
Oc1cc2c(cc1CN1CCN(c3ccccc3)CC1)OCO2,2% (inactive),
Cc1ccc(C2CN(C)CC2C(=O)c2ccc(F)cc2)cc1 (stereo unspecified),3.1% (inactive),
O=C(O)COc1ccccc1/C=C1\C(=O)NC(=O)N(CCC2=CCCCC2)C1=O,53.5% (active),
CC(C)c1ccc(OCC(=O)N2CCCN(C)CC2)cc1,-0.5% (inactive),
O=C1NC(=O)N(Cc2ccco2)C(=O)/C1=C\c1cccn1CCOc1ccccc1,10.9% (inactive),
O=C(NC(=S)N1C[C@H]2C[C@H](C1)c1cccc(=O)n1C2)c1ccc(F)cc1,2.2% (inactive),
CC(=O)c1c(O)n(C2CCCCCC2)c(=O)[nH]c1=O,75.6% (active),
CN(C)c1ccc(/C=C2\CC3C4CC=C5CC(O)CCC5(C)C4CCC3(C)C2=O)cc1 (stereo unspecified),53.3% (active),93.6%
CC(=NCC1CCCO1)c1c(O)n(-c2ccccc2)c(=O)[nH]c1=O (stereo unspecified),-3.4% (inactive),
c1ccc(CCNC2CCCCCC2)cc1,8.2% (inactive),
COc1ccc2[nH]c3c(c2c1)CCN[C@H]3C,7.6% (inactive),
CCN(CC)C(=O)c1ccc(NC(=O)c2sccc2-c2ccccc2)cc1,-2.6% (inactive),
CC1(C)Cc2c(C#N)c(N3CCNCC3)nc(-c3ccco3)c2CS1,47.2% (active),59.2%

SMILES,inhibition (at 35 µM),"inhibition (confirmation repeats, at 20 µM)"
COc1ccc(N2C(=O)/C(=C/c3ccco3)C(=O)NC2=S)cc1,38.7% (active),73.3%
CC(C)n1c(=O)c(C=Nc2ccc(Br)cc2)c(O)n(Cc2ccco2)c1=O,6% (active),52%
COCCNC(=O)CN1C2CCC1CC(O)(c1cccnc1)C2 (stereo unspecified),14.6% (inactive),
O=c1[nH]c(=O)n(CCc2ccc(F)cc2)c(O)c1/C=N/N1CCCCC1,-15% (inactive),
CCC(=NCCc1ccccc1)c1c(O)n(C2CCCCC2)c(=O)[nH]c1=O,-9.2% (inactive),
CCN1C(=O)C(=Cc2c(C)n(CC(=O)NCC3CCCO3)c3ccccc23)C(=O)N(CC)C1=S (stereo unspecified),-3.1% (inactive),
CN1CCC(OC(=O)c2cccc(F)c2)CC1,-7.8% (inactive),
COc1ccc(CNCCc2c[nH]c3ccccc23)cc1OC,11.6% (inactive),
CN(C)C(=O)Oc1ccc2c(c1)O/C(=C\c1ccccc1)C2=O,-6.7% (inactive),
O=c1c2ccccc2nc(-c2ccco2)n1-c1ccc(Br)cn1,5.1% (inactive),
CCN(CC)CCOC(=O)c1cc2cc(COC)ccc2o1,70.7% (active),
O=[N+]([O-])c1cnc2ccc3ccccc3c2c1,3.3% (inactive),
Cc1cccc(N2C(=O)NC(=O)/C(=C\c3cnn(-c4ccccc4)c3)C2=O)c1,-12.4% (inactive),
N#CC1=C(N)Oc2c(c(=O)oc3ccccc23)C1c1ccccc1OC(=O)c1cccs1 (stereo unspecified),-4.4% (inactive),
COc1ccc(Br)cc1CNCCc1cccc(Cl)c1,3.3% (inactive),
CN(C)S(=O)(=O)c1cc(C(=O)N2CCC(C(=O)O)(c3ccccc3)CC2)ccc1Cl,7.1% (inactive),
COc1cccc(C(=O)N2C[C@H]3C[C@@H](C2)c2cccc(=O)n2C3)c1,1.4% (inactive),
CC(C)(C)c1ccc(CN2C(=O)CN=C(c3ccccc3)c3ccccc32)cc1,12.1% (inactive),
O=c1[nH]c(=O)n(Cc2ccccc2)c(O)c1/C=N/Nc1c(F)c(F)c(F)c(F)c1F,71% (active),
Cc1c(Oc2cc(NN3CCCCC3)c([N+](=O)[O-])cc2[N+](=O)[O-])cccc1[N+](=O)[O-],2.3% (inactive),
CCN(CC)C(=O)Oc1ccc(NC(=O)N2CCOCC2)cc1,2.1% (inactive),
